According to PubChem BioAssay (EPA / NIEHS):
Records with an inconclusive call do not appear. The source made the active and inactive calls. How the source made its calls: active means hit-call score of the fitted dose curve at least 0.9, where 1 is the maximum; inconclusive means response in the unintended direction; inactive means score below 0.9.

experiment: ATG_M_06_TRANS: Attagene TRANS-FACTORIAL HepG2 Assay for M06 Transcription Factor (Internal Marker) (AID 2282983); details: HepG2 Attagene TRANS M06 internal marker reporter
Protocol: ATG_TRANS is a cell-based, multiplexed-readout assay that uses HepG2, a human liver cell line, with measurements taken at 24 hours after chemical dosing in a 24-well plate.ATG_M_06_TRANS is one of 30 assay component(s) measured or calculated from the ATG_TRANS assay. It is designed to make measurements of mRNA induction, a form of inducible reporter, as detected with fluorescence intensity signals by Reverse transcription polymerase chain reaction (RT-PCR) and Capillary electrophoresis technology.Data from the assay component ATG_M_06_TRANS was analyzed into 1 assay endpoint. This assay endpoint, ATG_M_06_TRANS, was analyzed in the positive analysis fitting direction relative to DMSO as the negative control and baseline of activity. Using a type of inducible reporter, measures of mRNA for gain-of-signal activity can be used to understand the background control at the transcription factor-level as they relate to the gene . Furthermore, this assay endpoint can be referred to as a secondary readout, because this assay has produced multiple assay endpoints where this one serves a background control function. To generalize the intended target to other relatable targets, this assay endpoint is annotated to the background measurement intended target family, where the subfamily is internal marker.
Human liver HepG2 cells are transiently transfected with multiple reporter transcription units (MRTUs) in 6-well plates using FuGene 6 reagent (Roche; 3 ml FuGene/1 mg DNA). The MRTU constructs are regulated by a cis-regulating element (promoter). […] A major difference between the CIS and TRANS system is that in CIS activities of endogenous TFs are measured, whereas the TRANS assay evaluates changes in activities of exogenous, chimeric NR-Gal4 proteins. […] At the end of 24 hour incubation, total RNA was isolated using TriZol reagent (Invitrogen). The isolated RNA is then reverse-transcribed using oligo(dT) primer and Mo-MLV reverse transcriptase (Invitrogen) with DNAse I (Ambion) treatment for 30 min. The one-tenth of the produced cDNA was amplified by PCR using Taq DNA polymerase (Invitrogen) and two reporter sequence-specific primers. The PCR products were fluorescently labeled by primer extension with 6-arboxyfluorescein (6-FAM) 5'-labeled reporter sequence-specific primer (2 min at 95 C, 20 s at 68 C and 10 min at 72 C) and these products were digested with 5U of HpaI (New England Biolabs) for 2h at 37 C. The fragments were purified using Qiaquick PCR columns (Qiagen), analyzed on an ABI 3130xL genetic analyzer (Applied Biosystems) with peak positions identified by using a set of X-rhodamine (ROX)-labeled MapMarker1000 molecular weight standards (BioVentures). The raw capillary electrophoresis data was processed using Attagraph software (Attagene).

Row | Compound | outcome
1 | NC(=O)C(F)(F)C(F)(F)C(F)(F)F | inactive
2 | NCC(F)(F)C(F)(F)C(F)(F)C(F)(F)C(F)(F)C(F)(F)F | inactive
3 | N#Cc1ccccc1O | inactive
4 | C#CC(O)CCC (stereo not given) | inactive
5 | CSc1ccc(Cl)cc1 | inactive
6 | OCC(F)(F)C(F)(F)C(F)(F)C(F)(F)C(F)(F)C(F)(F)CO | inactive
7 | C[C@]12CC[C@H]3C(=CCc4cc(O)ccc43)[C@@H]1CCC2=O | inactive
8 | NC(=O)C(F)(F)C(F)(F)C(F)(F)C(F)(F)C(F)(F)C(F)(F)C(F)(F)F | inactive
9 | O=C(c1ccccc1)c1ccc(O)cc1O | inactive
10 | NC(=O)C(F)(F)C(F)(F)C(F)(F)C(F)F | inactive
11 | FC(F)(F)C(F)(F)C(F)(F)CC1CO1 (stereo not given) | inactive
12 | O=S(=O)(O)CCC(F)(F)C(F)(F)C(F)(F)C(F)(F)F | inactive
13 | OCC(F)(F)C(F)(F)C(F)(F)C(F)(F)C(F)(F)C(F)(F)C(F)(F)C(F)(F)CO | inactive
14 | CCCCCCCCCCCCCCCCC | inactive
15 | CCOCN(C(=O)CS(=O)(=O)O)c1c(C)cccc1CC | inactive
16 | O=C1OC(=O)c2ccc3c4c(ccc1c24)C(=O)OC3=O | inactive
17 | O=C1C=CC(=O)N1c1ccccc1 | inactive
18 | CCN(CC)c1ccc(C=O)cc1 | inactive
19 | OCCCc1cccnc1 | inactive
20 | Cc1cc(O)c(C(C)(C)C)cc1C(C)(C)C | inactive

Row | Compound | outcome
21 | CCCCC(CC)COC(=O)c1ccc(N(C)C)cc1 (stereo not given) | inactive
22 | Cc1ccc(O)c(-n2nc3ccccc3n2)c1 | inactive
23 | NC(=O)C(F)(F)C(F)(F)C(F)(F)C(F)(F)C(N)=O | inactive
24 | Nc1c(Br)cc([N+](=O)[O-])cc1Br | inactive
25 | O=S(=O)(O)c1ccc(Cl)cc1 | inactive
26 | CCCCCCCC/C=C\CCCCCCCC(=O)N(C)CC(=O)O | inactive
27 | O=c1[nH]cccc1O | inactive
28 | Cc1cc(C)c(O)c(C(C)(C)C)c1 | inactive
29 | CCn1c2ccccc2c2ccccc21 | inactive
30 | FC(F)(F)C(F)(F)C(F)(F)C(F)(F)C(F)(F)C(F)(F)CC[Si](Cl)(Cl)Cl | inactive
31 | CCOC(OCC)OCC | inactive
32 | Cc1cccc(C)n1 | inactive
33 | CCCCCCCCn1sc(Cl)c(Cl)c1=O | inactive
34 | Cc1cc(=O)[nH]c(C(C)C)n1 | inactive
35 | O=C(O)C(F)(F)C(F)(F)C(F)(F)C(F)(F)C(F)(F)C(F)(F)C(F)F | inactive
36 | C=CCOC(=O)CC(C)C | inactive
37 | O=C(Cl)c1ccc(Cl)cc1Cl | inactive
38 | CCN(CC)c1ccc(C=O)c(O)c1 | inactive
39 | Cc1ccc(S(=O)(=O)C(I)I)cc1 | inactive
40 | OCCCCC(F)(F)C(F)(F)C(F)(F)C(F)(F)F | inactive
